Each structure is given as a SMILES string. Calls of active or inactive are those of the source.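 The calls were made as follows, unless noted: active = signal rise over 3 SD above mean of control wells given weak agonist, in both repeats and first screen; inactive = the rest.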

The subject of the first test is TRPC4 (mouse), co-expressed with 5HT1a in HEK293. The test is described as follows: enhancement of serotonin-evoked TRPC4 response – cell-based, second counter screen, HEK293 TRPC4/5HT1a, Fluo-4, counter-screen for TRPC4 potentiator project, confirmation (AID 434979). The note with it: Fluo-4 calcium flux, at 10 µM, serotonin added at its EC20 dose; stronger effect = higher value.
As for `Cc1cc(-c2ccc(C)c(S(=O)(=O)NCCCN(Cc3ccccc3)C(C)C)c2)on1`, the result was inactive.
The same measure, in the same setting: to `CCc1nc(NCCc2ccccn2)c2nnn(Cc3ccccc3F)c2n1` belongs “inactive”.
For `Cc1sc2ncnc(NCC(C)(C)N3CCOCC3)c2c1C`, the result was inactive.
On the same count and under the same terms, to `Cc1ccc(N2CCN(c3ccc(NCc4nc5ccccc5n4C)cc3)CC2)cc1` belongs “inactive”.
Same read-out and setting: to `COc1ccc(C(CNC(=O)CN2C(=O)NC3(CCCC3)C2=O)N(C)C)cc1` (stereo not given) belongs “inactive”; to `Cc1cccc(NC(=S)NCC(c2cccnc2)N(C)C)c1C` (stereo not given), “inactive”; to `Cc1ccccc1OCC(=O)NNC(=S)NC(=O)c1ccco1`, “inactive”.
The same measure, in the same setting: to `Cc1ccc(Sc2cc(C(=O)NCCN(C)C)c3ccccc3n2)cc1` belongs “inactive”; to `O=C(O)c1ccc(-c2ccc(/C=c3/sc4nc5ccccc5n4c3=O)o2)cc1Cl`, “inactive”; to `Cc1ccccc1C(=O)NNC(=S)NC(=O)c1ccccc1`, “inactive”.
For the molecule `CN(C)C(CNC(=O)c1ccc2ccccc2n1)c1ccccc1` (stereo not given), the result was inactive.
`Cc1cc(NC(=O)CN2CCc3ccccc3C2)nc2c1c(=O)oc1ccccc12`: the outcome was inactive.
On the same count and under the same terms, as for `Cn1c(CN2CCN(c3cccc(Cl)c3)CC2)nc2ccccc21`, the entry is “inactive”; as for `CN(C)C(CNC(=O)c1cnc(Cl)c(Cl)c1)c1ccccc1` (stereo not given), “inactive”; as for `Cc1ccc(Cl)cc1NC(=O)CNCC(c1ccccc1)N(C)C` (stereo not given), “inactive”.
As for `CN(C)CCCN(C(=O)c1ccc(S(=O)(=O)N2CCOCC2)cc1)c1nc2ccc(F)cc2s1`, the result was inactive.
`CN(C)CCN(C(=O)c1cccc2ccccc12)c1nc2cc3c(cc2s1)OCO3`: the outcome was inactive.
Same read-out and setting: as for `Cc1ccc2c(C)c(C(=O)N(Cc3cccs3)C3CCS(=O)(=O)C3)oc2c1` (stereo not given), the entry is “inactive”; as for `CCN1CCN(c2c(Cl)cccc2NC(=O)c2ccc3nsnc3c2)CC1`, “inactive”; as for `O=C(C1CCCN(Cc2ccncc2)C1)N1CCc2ccccc2C1` (stereo not given), “inactive”.
On to `CCN(c1ccccc1)S(=O)(=O)c1ccc(C(=O)N(CCCN(C)C)c2nc3cc4c(cc3s2)OCO4)cc1`, for which the outcome was inactive.
The same measure, in the same setting: to `CC1CCCN(CCCNC(=O)c2ccc3c(c2)N(Cc2ccccc2F)C(=O)c2ccccc2S3(=O)=O)C1` (stereo not given) belongs “inactive”; to `O=C(Nc1nnc(-c2ccccc2Cl)o1)c1nc2ccccc2s1`, “inactive”; to `COc1ccc(C(=O)NC(=S)NNC(=O)CCc2ccccc2)cc1`, “inactive”.
Same read-out and setting: as for `Cc1cc(-c2nn(-c3ccccc3F)cc2CNCCc2cnc[nH]2)c(C)s1`, the entry is “inactive”; as for `Cc1ccc(C(=O)NC(=S)NNC(=O)c2ccccc2)cc1`, “inactive”; as for `Cc1csc2c(N3CCN(C(=O)NC(C)(C)C)CC3)ncnc12`, “inactive”.
Same read-out and setting: to `COC(=O)[C@@]1(Cc2ccc(F)cc2)[C@H]2c3cc(C(=O)N(C)C)n(CCc4ccccn4)c3C[C@H]2CN1C(=O)c1ccccc1` belongs “inactive”; to `CN(CCc1ccccn1)C(=O)CC1C(=O)NCCN1Cc1ccccc1C(F)(F)F` (stereo not given), “inactive”; to `COc1cc(/C=C/C(=O)c2ccc3c(c2)OCO3)cc(Cl)c1O`, “inactive”.
As for `CCn1c(N2CCN(C(=O)Nc3ccc(F)cc3)CC2)nc2ccccc21`, the result was inactive.
With `O=S(=O)(c1ccccc1)c1nnn2c1nc(NC1CCN(Cc3ccccc3)CC1)c1cc(Cl)ccc12`, the result was inactive.
Turning to `CCOC(=O)c1oc2ccc(OC)cc2c1NC(=O)CN1CCN(C)CC1`, the result was inactive.
Still for that read-out and setting: to `C=CCn1c(CCNC(=O)C(C)(C)C)nc2ccccc21` belongs “inactive”; to `CCOC(=O)C1(CCOc2ccccc2)CCN(Cc2ccc3c(c2)OCCO3)CC1`, “inactive”; to `Cc1cc(C)n(-c2nc(SCCN(C)C)c3c4c(sc3n2)CCCC4)n1`, “inactive”.
Turning to `COc1cc(OC)cc(C(=O)NC2CCCN(Cc3ccc(Cl)cc3)C2)c1` (stereo not given), the outcome was inactive.
On the same count and under the same terms, as for `CN(C)C(CNC(=O)CCc1c[nH]c2ccccc12)c1ccccc1` (stereo not given), the entry is “inactive”; as for `CCCCN(CC)CCCNC(=O)Cn1nc(Cc2ccncc2)c2ccccc2c1=O`, “inactive”.
The same measure, in the same setting: to `COC(=O)C1=C(C)N(Cc2ccccc2)C(=NCCc2ccccn2)N[C@H]1c1cccc(F)c1` belongs “inactive”.

System in the next test: not listed separately
The test is described as follows: nonspecific calcium rise without TRPC4 – cell-based, HEK293 mu-opioid receptor line, counter-screen for TRPC4 activator project, confirmation (AID 449723;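 active = hit in primary screen, with calcium signal over 5 SD above buffer well mean in both duplicates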;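 also: counter screen cells carry the mu-opioid receptor alone and lack TRPC4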). The note with it: HEK293 mu-opioid cells, Fluo-4 calcium fluorescence, at 10 µM; stronger effect = higher value.
For the molecule `Cc1cc(-c2ccc(C)c(S(=O)(=O)NCCCN(Cc3ccccc3)C(C)C)c2)on1`, the result was inactive.
Turning to `CCc1nc(NCCc2ccccn2)c2nnn(Cc3ccccc3F)c2n1`, the outcome was inactive.
Regarding `Cc1sc2ncnc(NCC(C)(C)N3CCOCC3)c2c1C`, the result was inactive.
Regarding `Cc1ccc(N2CCN(c3ccc(NCc4nc5ccccc5n4C)cc3)CC2)cc1`, the outcome was inactive.
With `COc1ccc(C(CNC(=O)CN2C(=O)NC3(CCCC3)C2=O)N(C)C)cc1` (stereo not given), the result was inactive.
For the molecule `Cc1cccc(NC(=S)NCC(c2cccnc2)N(C)C)c1C` (stereo not given), the outcome was inactive.
In the case of `Cc1ccccc1OCC(=O)NNC(=S)NC(=O)c1ccco1`, the result was inactive.
Still for that read-out and setting: to `Cc1ccc(Sc2cc(C(=O)NCCN(C)C)c3ccccc3n2)cc1` belongs “inactive”.
In the case of `O=C(O)c1ccc(-c2ccc(/C=c3/sc4nc5ccccc5n4c3=O)o2)cc1Cl`, the activation is 40.9% (active).
On the same count and under the same terms, as for `Cc1ccccc1C(=O)NNC(=S)NC(=O)c1ccccc1`, the figure is 72.9% (active).
On to `CN(C)C(CNC(=O)c1ccc2ccccc2n1)c1ccccc1` (stereo not given), for which the outcome was inactive.
On the same count and under the same terms, as for `Cc1cc(NC(=O)CN2CCc3ccccc3C2)nc2c1c(=O)oc1ccccc12`, the entry is “inactive”; as for `Cn1c(CN2CCN(c3cccc(Cl)c3)CC2)nc2ccccc21`, “inactive”.
Take `CN(C)C(CNC(=O)c1cnc(Cl)c(Cl)c1)c1ccccc1` (stereo not given): the result was inactive.
The same measure, in the same setting: as for `Cc1ccc(Cl)cc1NC(=O)CNCC(c1ccccc1)N(C)C` (stereo not given), the entry is “inactive”; as for `CN(C)CCCN(C(=O)c1ccc(S(=O)(=O)N2CCOCC2)cc1)c1nc2ccc(F)cc2s1`, “inactive”; as for `CN(C)CCN(C(=O)c1cccc2ccccc12)c1nc2cc3c(cc2s1)OCO3`, “inactive”.
`Cc1ccc2c(C)c(C(=O)N(Cc3cccs3)C3CCS(=O)(=O)C3)oc2c1` (stereo not given): the result was inactive.
For the molecule `CCN1CCN(c2c(Cl)cccc2NC(=O)c2ccc3nsnc3c2)CC1`, the outcome was inactive.
Regarding `O=C(C1CCCN(Cc2ccncc2)C1)N1CCc2ccccc2C1` (stereo not given), the result was inactive.
The same measure, in the same setting: to `CCN(c1ccccc1)S(=O)(=O)c1ccc(C(=O)N(CCCN(C)C)c2nc3cc4c(cc3s2)OCO4)cc1` belongs “inactive”; to `CC1CCCN(CCCNC(=O)c2ccc3c(c2)N(Cc2ccccc2F)C(=O)c2ccccc2S3(=O)=O)C1` (stereo not given), “inactive”.
Regarding `O=C(Nc1nnc(-c2ccccc2Cl)o1)c1nc2ccccc2s1`, the activation is 30.2% (active).
With `COc1ccc(C(=O)NC(=S)NNC(=O)CCc2ccccc2)cc1`, the outcome was inactive.
Consider `Cc1cc(-c2nn(-c3ccccc3F)cc2CNCCc2cnc[nH]2)c(C)s1`, for which the outcome was inactive.
As for `Cc1ccc(C(=O)NC(=S)NNC(=O)c2ccccc2)cc1`, the activation is 12.1% (active).
In the case of `Cc1csc2c(N3CCN(C(=O)NC(C)(C)C)CC3)ncnc12`, the result was inactive.
With `COC(=O)[C@@]1(Cc2ccc(F)cc2)[C@H]2c3cc(C(=O)N(C)C)n(CCc4ccccn4)c3C[C@H]2CN1C(=O)c1ccccc1`, the outcome was inactive.
On the same count and under the same terms, to `CN(CCc1ccccn1)C(=O)CC1C(=O)NCCN1Cc1ccccc1C(F)(F)F` (stereo not given) belongs “inactive”.
Turning to `COc1cc(/C=C/C(=O)c2ccc3c(c2)OCO3)cc(Cl)c1O`, the activation is 122% (active).
As for `CCn1c(N2CCN(C(=O)Nc3ccc(F)cc3)CC2)nc2ccccc21`, the outcome was inactive.
On the same count and under the same terms, as for `O=S(=O)(c1ccccc1)c1nnn2c1nc(NC1CCN(Cc3ccccc3)CC1)c1cc(Cl)ccc12`, the entry is “inactive”; as for `CCOC(=O)c1oc2ccc(OC)cc2c1NC(=O)CN1CCN(C)CC1`, “inactive”; as for `C=CCn1c(CCNC(=O)C(C)(C)C)nc2ccccc21`, “inactive”.
For the molecule `CCOC(=O)C1(CCOc2ccccc2)CCN(Cc2ccc3c(c2)OCCO3)CC1`, the result was inactive.
With `Cc1cc(C)n(-c2nc(SCCN(C)C)c3c4c(sc3n2)CCCC4)n1`, the outcome was inactive.
As to `COc1cc(OC)cc(C(=O)NC2CCCN(Cc3ccc(Cl)cc3)C2)c1` (stereo not given), the outcome was inactive.
For `CN(C)C(CNC(=O)CCc1c[nH]c2ccccc12)c1ccccc1` (stereo not given), the result was inactive.
As to `CCCCN(CC)CCCNC(=O)Cn1nc(Cc2ccncc2)c2ccccc2c1=O`, the outcome was inactive.
The same measure, in the same setting: as for `COC(=O)C1=C(C)N(Cc2ccccc2)C(=NCCc2ccccn2)N[C@H]1c1cccc(F)c1`, the entry is “inactive”.

The values above are taken from PubChem BioAssay.
